Consider 67 compounds from PubChem BioAssay AID588675 (Johns Hopkins Ion Channel Center, 2011).

In all, about 310,000 compounds went through this assay and about 1,900 (0.61%) were called active. This is one part of a sample in which actives are shown more often than they occur.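 The calls were made as follows: active = plate-corrected calcium response at least 3 library SD above typical, normal starting fluorescence, not activating the receptor alone; inactive = the rest.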

The target in this assay is Mas-related G-protein coupled receptor member X1 (Homo sapiens) (UniProt Q96LB2). Description: allosteric enhancers of human MrgX1 signaling – HEK293 cells, Fluo-4 calcium flux, primary screen (AID 588675).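 Also: compound read alongside a low EC10 to EC30 dose of BAM8-22 agonist.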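 As to B-score: peak minus trough fluorescence over baseline measured at the second addition.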 As to conditions: MrgX1-HEK293, Fluo-4 calcium flux, FDSS, at 10 µM; stronger effect = higher value. For orientation: Calcium assays in cells follow changes in intracellular calcium, usually with a dye or a luminescent sensor.
Sequence of Mas-related G-protein coupled receptor member X1 (Homo sapiens) (Q96LB2 whole entry, looked up): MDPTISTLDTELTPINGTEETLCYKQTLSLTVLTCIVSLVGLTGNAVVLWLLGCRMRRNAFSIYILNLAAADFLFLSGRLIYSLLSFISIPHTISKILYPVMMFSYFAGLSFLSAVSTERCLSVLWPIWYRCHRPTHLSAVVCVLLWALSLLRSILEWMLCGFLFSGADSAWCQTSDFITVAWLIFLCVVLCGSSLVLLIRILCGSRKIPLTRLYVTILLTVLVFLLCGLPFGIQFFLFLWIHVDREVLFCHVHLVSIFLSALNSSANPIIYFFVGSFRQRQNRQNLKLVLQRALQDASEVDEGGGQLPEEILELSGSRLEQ
Regarding `O=C(Nc1ccc(F)cc1)N1CCN(c2ccc(F)cc2)CC1`, the B-score entry was “inactive”.

Regarding `CC1CCN(CCCNC(=O)CN2C(=O)CSc3ccc(S(=O)(=O)N4CCCCC4)cc32)CC1`, the B-score entry was “inactive”.

On to `CC(C)=CCC/C(C)=C/C(=O)O`, for which the B-score result is “inactive”.

As to `COc1ccc(CN(C)C(=O)Cc2ccsc2)c(OC)c1OC`, the B-score entry is “inactive”.

Take `COC(=O)Cn1c(=NC(=O)c2cc(OC)c(OC)c(OC)c2)sc2cc(OC)ccc21`: the B-score entry was “inactive”.

With `Cc1ccc(-n2cnc3ncnc(-c4ccccc4)c32)cc1`, the B-score is 7.18 (active).

For `Cc1cc(C)cc(Oc2nc3c(C)cccn3c(=O)c2/C=C(\C#N)C(=O)NC2CCS(=O)(=O)C2)c1` (configuration not stated), the B-score entry is “inactive”.

With `O=C(Nc1nnc(-c2ccccc2F)s1)c1ccccc1F`, the B-score result is “inactive”.

Turning to `CC1(C)CC(=O)CC2(C1)NCC(c1ccccc1Cl)c1c2[nH]c2ccccc12` (configuration not stated), the B-score is 13.7 (active).

`COc1ccc(-c2ccc(Nc3ccc(S(=O)(=O)N4CCCC4)cc3)nn2)cc1OC`: the B-score result was “inactive”.

Consider `CCOc1ncccc1C(=O)NNC(=O)c1cccc(S(=O)(=O)Nc2ccccc2OC)c1`, for which the B-score was 7.54 (active).

With `Cc1ccc(CN(Cc2cccnc2)C(=S)Nc2cccc(Cl)c2C)cc1`, the B-score entry was “inactive”.

In the case of `C/C(=N\Nc1ncc(Cl)cc1Cl)c1cccs1`, the B-score is 8.26 (active).

Regarding `Cc1cccc(N(C)C(=O)c2cc(S(=O)(=O)N3CCCCC3)c[nH]2)c1`, the B-score result is “inactive”.

In the case of `CCCCCCCCCCCC(=O)O`, the B-score result is “inactive”.

Consider `COc1ccc(OC)c(-c2c(=O)n(OCc3ccccc3Br)c3ccccc3[n+]2[O-])c1`, for which the B-score result is “inactive”.

With `Cc1[nH]n(-c2ccc(Cl)cc2)c(=O)c1/C=N/n1c(C)nc2ccccc2c1=O`, the B-score is 11.4 (active).

Consider `O=C(Oc1ccc(-c2nnco2)cc1)c1ccc(F)c(S(=O)(=O)N2CCOCC2)c1`, for which the B-score result was “inactive”.

Turning to `Cc1ccc(-n2[nH]c(C)c(/C=N/N3C(=O)c4cccc5cccc(c45)C3=O)c2=O)cc1`, the B-score result was “inactive”.

Take `Cc1cc(S(=O)(=O)NC2CCCC2)ccc1-n1cnnn1`: the B-score result was “inactive”.

On to `CCCc1ccc(OCCNC(=O)c2ccco2)cc1`, for which the B-score result is “inactive”.

Regarding `O=C(N/N=C/c1cc2c(cc1Br)OCO2)C1COc2ccccc2O1` (configuration not stated), the B-score entry is “inactive”.

On to `Cc1ccc(NC(=O)Nc2ccc3oc(C)nc3c2)cc1`, for which the B-score entry was “inactive”.

As for `Cc1ccc2[nH]c(C(=O)O)c(NC(=O)c3ccccc3[N+](=O)[O-])c2c1`, the B-score result is “inactive”.

On to `O=C(c1cccc(-n2cccc2)c1)N1CCN(S(=O)(=O)c2ccc(F)cc2)CC1`, for which the B-score entry was “inactive”.

Turning to `COc1ccc(C2c3[nH]c4ccccc4c3CCN2CCCn2cccn2)cc1C` (configuration not stated), the B-score entry was “inactive”.

Take `OCCn1c(-c2ccccc2)csc1=Nc1ccccc1`: the B-score was 14.7 (active).

With `Cc1ccc(S(=O)(=O)N2CCOCC2)cc1C(=O)Nc1ccccc1N1CCCC1`, the B-score result is “inactive”.

Take `C#CCOCCOCCOCCNc1nc(N2CCN(C(=O)CCCCCCCCCCNC(=O)[C@H](CCCCN)n3cc(C)nn3)CC2)nc(N2CCN(C(=O)CCCCCCCCCCNC(=O)[C@H](CO)n3cc(CCCSC)nn3)CC2)n1`: the B-score result was “inactive”.

For the compound `Cc1ccc(S(=O)(=O)N(C)c2ccc(OCC(=O)OCC(=O)N(CC#N)c3ccccc3)cc2)cc1`, the B-score result was “inactive”.

For the compound `Cc1ccc(N(C(=O)C(F)(F)F)C(C(=O)NC2CCCCC2)c2ccncc2)cc1C` (configuration not stated), the B-score result was “inactive”.

With `COC(=O)c1ccc(CN2CCN(CCCc3ccccc3)C(CCO)C2)cc1` (configuration not stated), the B-score entry is “inactive”.

On to `CCOc1ccc(NC(=O)C(C)N2C(=O)c3ccccc3C2=O)cc1` (configuration not stated), for which the B-score result was “inactive”.

In the case of `Fc1ccccc1COc1cccc2cccnc12`, the B-score result is “inactive”.

As for `COC(=O)c1c(NC(=O)C2CC(C)=C(C)CC2C(=O)O)sc2c1CCCCC2` (configuration not stated), the B-score entry was “inactive”.

`Nc1nc(C23CC4CC(CC(C4)C2)C3)cs1`: the B-score is 15.8 (active).

Consider `CCCc1ccc(OCC(=O)NNC(=S)NC(=O)c2ccco2)cc1`, for which the B-score is 11.9 (active).

In the case of `c1ccc(-c2ccc3c(c2)NC(C2Nc4cc(-c5ccccc5)ccc4O2)O3)cc1` (configuration not stated), the B-score result was “inactive”.

With `COc1ccccc1CCNS(=O)(=O)c1cn(C)nc1C`, the B-score entry is “inactive”.

As to `COc1ccc(N2C(=O)C(Cc3ccccc3)NC2=S)cc1` (configuration not stated), the B-score result was “inactive”.

With `C/C(=N\NC(=S)Nc1ccc(C)cc1)c1cc2ccccc2o1`, the B-score entry is “inactive”.

In the case of `O=C(/C=C/c1ccc(OCc2c(F)cccc2Cl)cc1)N1CCOCC1`, the B-score entry was “inactive”.

Take `Cn1c(-c2ccc(F)cc2)cc2onc(-c3ccccc3Cl)c2c1=O`: the B-score entry was “inactive”.

For the compound `COc1ccccc1OCCOc1ccc(/C=C2\C(=N)N3N=C(C)SC3=NC2=O)cc1`, the B-score entry is “inactive”.

For `Fc1cccc(Cl)c1COc1ccc(-c2nnco2)cc1`, the B-score was 13.2 (active).

In the case of `Cc1ccccc1-n1nc(SCC(=O)O)sc1=S`, the B-score result is “inactive”.

For the compound `CN(C)CCCO/N=C(\c1ccccc1)c1ccncc1`, the B-score entry is “inactive”.

As to `O=C(c1cccc([N+](=O)[O-])c1)N1CCN(C(=O)c2ccco2)CC1`, the B-score result was “inactive”.

Consider `CSc1ccc(CN2C(=O)NC3(CCCCCC3)C2=O)cc1`, for which the B-score entry is “inactive”.

As to `Cc1[nH]n(-c2cccc(Cl)c2)c(=O)c1/C=N/n1c(C)nc2ccccc2c1=O`, the B-score result was “inactive”.

Consider `Cc1cc2ncn(CCCCOc3ccccc3)c2cc1C`, for which the B-score is 10.8 (active).

Regarding `COc1ccc(C(=O)NNC(=S)NC(=O)c2ccccc2)cc1`, the B-score result is “inactive”.

For `Cc1cc(C)c(NC(=O)CN2C(=O)NC(Cc3ccccc3)C2=O)c(C)c1` (configuration not stated), the B-score result was “inactive”.

As to `Cc1ccc2nc(Nc3ccccc3)cc(C)c2c1`, the B-score was 14 (active).

Regarding `O=C(c1cc(-c2ccc(F)cc2)on1)N1CCN(c2ccc(F)cc2)CC1`, the B-score result was “inactive”.

Take `Cc1c(C(=O)N(C)CCc2cnn(C)c2)oc2c(F)cccc12`: the B-score entry is “inactive”.

Consider `CC[C@H](C)[C@@H](C(=O)N1CCNCC1)n1cc([C@@H](N)Cc2ccc(O)cc2)nn1`, for which the B-score entry is “inactive”.

For `COc1ccc(-c2nc(N)ncc2-c2ccc(Cl)cc2)c(O)c1`, the B-score result was “inactive”.

Take `CC(C)c1ccc(Nc2nnc(SCC(=O)c3nnc(-c4ccccc4)o3)s2)cc1`: the B-score entry is “inactive”.

With `O=C(O)CCn1cc(/C=C/C(=O)c2ccc(Cl)cc2)c(-c2cccc(Br)c2)n1`, the B-score entry was “inactive”.

On to `CC[C@@H](C)[C@@H](C(=O)N1CCN(C(=O)OC(C)(C)C)CC1)n1cc(CCC(=O)O)nn1`, for which the B-score result was “inactive”.

As to `CCCCOP(=O)(c1ccc(N(C)C)cc1)C(O)c1cc(OC)ccc1OC` (configuration not stated), the B-score entry is “inactive”.

As for `CCOC(=O)N1CCN(C(=O)CSc2nc(C)nc3c2c(=O)n(C)c(=O)n3C)CC1`, the B-score result is “inactive”.

Take `CCCCN(CCCC)CCC(O)c1cc2c(Cl)cc(Cl)cc2c2cc(C(F)(F)F)ccc12` (configuration not stated): the B-score result was “inactive”.

For the compound `Clc1ncn(CCOc2ccccc2)c1Cl`, the B-score entry is “inactive”.

For the compound `COc1cc(C)c(C)cc1S(=O)(=O)N1CCCc2ccccc21`, the B-score is 7.48 (active).

With `O=C(c1cccc(S(=O)(=O)Nc2ccccc2Cl)c1)N1CCN(C(=O)c2ccco2)CC1`, the B-score was 10.7 (active).
